Compounds without any hit were thinned out: in the full panel of roughly 83,000, 20% have a hit.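 Values shown are percent growth following 48 h exposure of cells in 96-well plates to a single concentration of compound; below 10 was considered active.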 Unmarked numbers belong to inactive results. Active and inactive are the calls of the source.
What was measured:
Assay in all cases: NCI-60 one-dose screen, 48 h (100 = growth as untreated, 0 = no growth, -100 = all killed)
SK-MEL-2 melanoma = details: 10 µM unless noted
EKVX NSCLC = details: 10 µM unless noted
SN12C renal = details: 10 µM unless noted
UO-31 renal = details: 10 µM unless noted
TK-10 renal = details: 10 µM unless noted
ACHN renal = details: 10 µM unless noted
CAKI-1 renal = details: 10 µM
A498 renal = details: 10 µM unless noted
CCRF-CEM leukemia = details: 10 µM unless noted
MOLT-4 leukemia = details: 10 µM unless noted
SR leukemia = details: 10 µM unless noted
RPMI-8226 leukemia = details: 10 µM unless noted
OVCAR-8 ovarian = details: 10 µM unless noted
OVCAR-5 ovarian = details: 10 µM unless noted
OVCAR-4 ovarian = details: 10 µM unless noted
IGROV1 ovarian = details: 10 µM unless noted
OVCAR-3 ovarian = details: 10 µM unless noted
HS 578T breast = details: 10 µM unless noted
NCI/ADR-RES ovarian = details: 10 µM unless noted
SK-OV-3 ovarian = details: 10 µM unless noted

SMILES | growth (SK-MEL-2 melanoma) | growth (EKVX NSCLC) | growth (SN12C renal) | growth (UO-31 renal) | growth (TK-10 renal) | growth (ACHN renal) | growth (CAKI-1 renal) | growth (A498 renal) | growth (CCRF-CEM leukemia) | growth (MOLT-4 leukemia) | growth (SR leukemia) | growth (RPMI-8226 leukemia) | growth (OVCAR-8 ovarian) | growth (OVCAR-5 ovarian) | growth (OVCAR-4 ovarian) | growth (IGROV1 ovarian) | growth (OVCAR-3 ovarian) | growth (HS 578T breast) | growth (NCI/ADR-RES ovarian) | growth (SK-OV-3 ovarian)
O=C(O)CNS(=O)(=O)c1ccc(Oc2ccc(S(=O)(=O)NCC(=O)O)cc2)cc1 | 104% | 96.9% | 93.5% | 91.4% | 101% | 98.9% | 91.4% | 69.9% | 100% | 95.7% | 96.7% | 100% | 97.9% | 101% | 111% | 104% | 104% | 95.2% | 102% | –
NC(=O)c1c(NC(=O)c2cccc(OC(F)(F)F)c2)sc2c1CCC(=O)C2 | 105% | 68.7% | 59.5% | 30.1% | 73.3% | 20.2% | 45.7% | 88.3% | 8.53% (active) | 44.4% | 30% | 6.56% (active) | 53% | 62.5% | 13.8% | 36.4% | 67.2% | 40.4% | 57.5% | –
CCOC(=O)c1nn(-c2ccccc2)c(=O)c2c(N)c(C#N)c(-c3cccs3)cc12 | 98.4% | 83.9% | 75.1% | 50.9% | 115% | 54.4% | 62.8% | 102% | 99.5% | 97% | 96% | 74.4% | 54.5% | 88.8% | 36.7% | 64% | 109% | 32.9% | 59.8% | –
O=C(NNc1nc2cc(F)c(F)cc2n2cccc12)c1cccnn1 | 19.3% | 7.06% (active) | 15.8% | 13.3% | 39.5% | 10.2% | 11.8% | 14.2% | 7.8% (active) | 7.86% (active) | 11.8% | 9.62% (active) | 19.8% | 42.5% | 4.78% (active) | 14.4% | 7.39% (active) | – | -0.232% (active) | –
Oc1ccc(-c2nnc(SCc3ccc(O)c4ncccc34)o2)cc1 | 17% | 15.6% | 6.09% (active) | -5.74% (active) | 13.6% | 3.36% (active) | 3.35% (active) | -8.21% (active) | 12.1% | 16.5% | 37.4% | 4.27% (active) | 15.9% | 27.1% | – | 3.93% (active) | 6.01% (active) | -0.346% (active) | 7.18% (active) | -3.56% (active)
CCCCOc1ccc(S(=O)(=O)N2CCN(c3nccc(N4CCOCC4)n3)CC2)cc1 | 33.5% | 46.3% | 28.7% | 24.8% | 44.3% | 15.1% | 13.8% | -1.44% (active) | 49.8% | 24.2% | 46.3% | 6.35% (active) | 49.5% | 56.2% | 49.4% | 9.51% (active) | 105% | 69.4% | 31.2% | –
C/C(=C(/C)C1CC1CCN(C(=O)c1ccc([N+](=O)[O-])cc1)S(=O)(=O)c1ccc(C)cc1)C1CCCCC1 (configuration not stated) | 102% | 82.4% | 91.8% | 92.2% | 108% | 99% | 84.9% | 105% | 93.6% | 80.3% | 94.8% | 85.7% | 97.6% | 101% | 90.8% | 111% | 96.2% | 102% | 94.3% | –
COc1cc(/C=N/Nc2ccnc3cc(Cl)ccc23)cc(OC)c1O | 119% | -71.8% (active) | -64.7% (active) | -96.4% (active) | -69.6% (active) | -98.2% (active) | -93% (active) | 99.5% | 9.72% (active) | -13% (active) | -23.9% (active) | -9.43% (active) | -56% (active) | -5% (active) | -50.2% (active) | -83.8% (active) | – | – | 2.57% (active) | –
NC(=O)N1N=C(c2cc3ccccc3oc2=O)CC1c1cn(-c2ccccc2)nc1-c1ccc(Cl)cc1 (configuration not stated) | 71.8% | 24.3% | 47.4% | 17.8% | 93.4% | 32.5% | 32.9% | 54.5% | 7.27% (active) | 17.3% | 44.2% | 48.4% | 37.1% | 64.9% | 34.9% | 28.8% | 17.6% | 65.1% | 29.3% | –
COc1cc(/C=C2\SC(=O)NC2=O)ccc1OCC(=O)Nc1ccc(C(=O)/C=C/c2cc3ccccc3nc2Cl)cc1 | 103% | 77% | 93.5% | 66.1% | 104% | 93.8% | 80.3% | 111% | 57.2% | 51.4% | 27.7% | -1.87% (active) | 84% | 109% | 52.9% | 92.6% | 104% | 99.1% | 97.9% | –
O=C1c2cc(Br)ccc2-n2c1nc1cc(Br)ccc1c2=O | 73.4% | 59.5% | 76.6% | 62.6% | 149% | 79% | 78.7% | 125% | 71.9% | 67.7% | 65.8% | 75.8% | 78.3% | 90.8% | 64.7% | 59.8% | 47.3% | 96.1% | 84.2% | –
COc1ccc(-c2nnc(SCc3ccc(O)c4ncccc34)o2)cc1 | 48.3% | 57.8% | 46.6% | 8.44% (active) | 56.4% | 23.6% | 32.1% | 69.8% | 15.7% | 28.1% | 45.8% | 9.32% (active) | 35.1% | 88.4% | 24.5% | 43% | 21.6% | -0.148% (active) | 16.9% | –
O=S(=O)(Nc1ccc(I)c(Cl)c1)c1ccc(-c2cnc(C3CC3)o2)cc1 | 43.7% | 42.5% | 42.9% | 51.7% | 53.3% | 41.5% | 6.99% (active) | 2.08% (active) | 14.1% | 29.2% | 27.9% | – | 38.9% | 45.2% | 56.8% | 36.3% | -9.98% (active) | 17.9% | 14.6% | 50.2%
COc1cc2cc(Oc3ccc(NC(=O)Nc4cc(C(F)(F)F)cc(C(F)(F)F)c4)cc3)c(C)nc2cc1OCCN(C)C | 113% | 106% | 100% | 89.5% | 109% | 107% | 93.4% | 113% | 110% | 107% | 121% | 113% | 113% | 109% | – | 104% | 120% | 101% | 109% | 113%
O=S(=O)(Nc1cc(Cl)c(F)c(Cl)c1)c1ccc(-c2cnc(C3CC3)o2)cc1 | 51.9% | 47.6% | 48.7% | 56.8% | 72.5% | 49.4% | 12% | 15.5% | 20.7% | 38% | 36% | – | 44.5% | 48.4% | 58.3% | 43.5% | 15.4% | 30.5% | 26.8% | 72.8%
